# Measured values published in the supplement of paper PMC8728848.
# The full list was thinned out, with the strongest signals kept by preference.
# What was measured:
# Test in all cases: glycan array binding signal (z-score within array); higher = stronger binding
# Conditions in all cases: glycan notation: IUPAC condensed, linker removed
# [1] = system: GlcNAc(b1-2)Man(a1-3)[GlcNAc(b1-4)][GlcNAc(b1-2)Man(a1-6)]Man(b1-4)GlcNAc(b1-4)[Fuc(a1-6)]GlcNAc
# How it was run: (§1)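 Negative Z-scores can be read as non-binding. The Z-score is calculated within each array and then averaged across arrays of one protein sequence at different concentrations or buffers and across linkers. Arrays, 3228 in all, were curated from the Consortium for Functional Glycomics database and kept only where the protein sequence was available.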
# [2] = system: GlcNAc(b1-2)[GlcNAc(b1-4)]Man(a1-3)[GlcNAc(b1-4)][GlcNAc(b1-2)[GlcNAc(b1-6)]Man(a1-6)]Man(b1-4)GlcNAc(b1-4)GlcNAc
# How it was run: as §1
# [3] = system: GlcNAc(a1-4)Gal(b1-4)GlcNAc(b1-3)Gal(b1-4)[Fuc(a1-3)]GlcNAc(b1-3)Gal(b1-4)[Fuc(a1-3)]GlcNAc
# How it was run: as §1
# [4] = system: GlcNAc(b1-2)Gal(b1-3)GalNAc
# How it was run: as §1
# [5] = system: GlcNAc(a1-3)Gal(b1-4)GlcNAc
# How it was run: as §1
# [6] = system: GlcNAc(a1-4)Gal(b1-4)GlcNAc(b1-3)Gal(b1-4)GlcNAc
# How it was run: as §1
# [7] = system: GlcNAc(b1-2)Man(a1-3)[GlcNAc(b1-2)Man(a1-6)]Man(b1-4)GlcNAc(b1-4)[Fuc(a1-6)]GlcNAc
# How it was run: as §1
# [8] = system: GlcNAc(b1-2)[GlcNAc(b1-4)]Man(a1-3)[GlcNAc(b1-2)Man(a1-6)]Man(b1-4)GlcNAc(b1-4)GlcNAc
# How it was run: as §1
# [9] = system: GlcNAc(a1-4)Gal(b1-4)GalNAc
# How it was run: as §1
# [10] = system: GlcNAc(b1-2)Man(a1-3)[GlcNAc(b1-2)Man(a1-6)]Man(b1-4)GlcNAc(b1-4)GlcNAc
# How it was run: as §1
substance,measurement,setting,value
LcI (Legionella pneumophila),glycan array binding signal (z-score),[1],-0.447
same,glycan array binding signal (z-score),[2],-0.477
"Wza (Escherichia coli), P0A930",glycan array binding signal (z-score),[3],3.13
"SiiE (Salmonella typhimurium), A0A0H3NVH0",glycan array binding signal (z-score),[4],0.158
same,glycan array binding signal (z-score),[2],-1.05
"BambL (Burhholderia ambifaria), Q0B4G1",glycan array binding signal (z-score),[5],-0.316
same,glycan array binding signal (z-score),[6],-0.278
same,glycan array binding signal (z-score),[3],0.185
same,glycan array binding signal (z-score),[7],0.071
same,glycan array binding signal (z-score),[8],-0.291
"GspB (Streptococcus gordonii), Q939N5",glycan array binding signal (z-score),[5],2.63
AgI/II Vhelical-GFP (Streptococcus mutans),glycan array binding signal (z-score),[6],1.06
same,glycan array binding signal (z-score),[8],-0.187
Epa22,glycan array binding signal (z-score),[9],-0.638
same,glycan array binding signal (z-score),[7],-0.14
AgI/IIC123-GFP (Streptococcus mutans),glycan array binding signal (z-score),[10],-0.346
